The campaign covered roughly 85,000 compounds. About 440 (0.52%) showed an effect of 50% or more. The sample holds strong results, similar compounds and a random draw of the others, so the mix is not that of the screen.
Experiment: In vitro enzyme assay to detect hydrolysis of chlorophenol red-beta-D-[…] directly proportional to the number of Toxoplasma stably expressing beta-galactosidase
Type: functional, organism-based, Toxoplasma gondii
Set-up: scale not given: in the data most compounds retested in dose-response had high values

Compound	Percent Effect (50 µM) [%]	Percent Effect (10 µM) [%]
CCN1CCN(c2nnc(-c3ccccn3)s2)CC1	1.346	–
CC(N)C1(N2CCOCC2)CCCC1 (stereo not drawn)	-11.55	–
O=C1CC[C@@H](CO)N1	-0.2195	–
O=C(Cn1cc(Br)cn1)Nc1ccc2c(c1)OCCO2	-0.8097	–
CC(=O)Nc1ccc(C(C)N)cc1 (stereo not drawn)	-11.91	–
Cn1cc(Br)c(CO)n1	1.484	–
Cc1ccc(-n2ncc3c2CCCC3N)cc1C (stereo not drawn)	–	16.25
CCNCc1ccc(OCc2ccc3c(c2)OCCO3)cc1.Cl	–	57.45
Clc1ccccc1C1(c2ccnc(-c3ncccn3)n2)CCNCC1	–	5.922
NC(=O)C(Cc1ccccc1)NS(=O)(=O)Cc1ccccc1Cl (stereo not drawn)	–	50.03
CC(C)NC(C1CCNCC1)[C@H]1C[C@H](O)C1 (stereo partly drawn)	23.17	–
Cl.NCCC(=O)Nc1ccc(-c2ccccc2)cc1	–	10.41
CNC(=O)CN1CCCC(CO)(CCCOC)C1 (stereo not drawn)	5.203	–
COCC(=O)N1CCn2c(COc3cccnc3)cnc2C1C.O=C(O)C(F)(F)F (stereo not drawn)	–	84.28
NC(=O)CN1CC(c2nc(C3CC3)no2)C1.O=C(O)C(=O)O	–	-8.991
O=C(NC1=NCCS1)c1cc2cc(F)ccc2s1	-6.521	–
COCc1[nH][nH]c(=O)c1CCN	-30.62	–
CCCNCc1ccc(OCc2ccc3c(c2)OCCO3)cc1.Cl	–	26.87
Cc1cccc(NCC2CCN(CCC(N)=O)C2)n1 (stereo not drawn)	2.724	–
CCc1cnc(CNC(=O)NCc2cnn(C)c2)s1	-4.497	–
CN(CCOCCO)CCOc1ccc(F)cc1	15.3	–
CCC(CNc1ncnc2oc(C)nc12)Cc1ccccc1 (stereo not drawn)	–	-4.784
Cc1cc(Br)oc1C(=O)NCCOC(N)=O	-2.351	–
CCC(OC)C(=O)N1CC(Oc2ccccc2F)C1 (stereo not drawn)	-7.864	–

Compound	Percent Effect (50 µM) [%]	Percent Effect (10 µM) [%]
Cc1n[nH]cc1CNCCNc1ncc(Cl)cc1Cl	5.335	–
CN(C(=O)CC(N)c1ccccc1)c1cccc(F)c1 (stereo not drawn)	3.1	–
Cc1ccc(CN2CCOC(CCO)C2)c(F)c1 (stereo not drawn)	1.605	–
Cc1nc(-c2ccc(NCCc3ccc(O)cc3)nc2)[nH]c(=O)c1C	–	31.24
Cc1ncc(CN2CCOC(c3ccc(-c4cnn(C)c4)cn3)C2)s1 (stereo not drawn)	–	-14.87
O=C(CC1C=CCC1)NCc1ccccn1 (stereo not drawn)	-4.879	–
COc1ccc(C(=O)N2CCC(Oc3cccc(C)c3)(C(=O)O)CC2)o1	–	-1.229
O=C(NCCN1CCCCC1)c1cnccn1	1.153	–
C=C(C)CNC(C(=O)N1CCOCC1)C(C)C (stereo not drawn)	-2.491	–
CCOc1ncccc1C(=O)NCC(C)N1CCCC1 (stereo not drawn)	52.4	–
COc1cc(Cl)ccc1CN	12.35	–
COCC(=O)N1C[C@@H](OCc2cccnc2)[C@H]2OCCC[C@@H]21.O=C(O)C(F)(F)F	–	1.724
CC(c1cccnc1)N(C)C(=O)c1ccccc1C#N (stereo not drawn)	-2.098	–
c1csc(-c2noc(C3CCCOC3)n2)c1 (stereo not drawn)	–	-3.059
Cc1cccc(CC(=O)NCC2CCCNC2)c1 (stereo not drawn)	-6.216	–
CNC(=O)Cc1cccs1	0.3815	–
O=C(NCc1cccnc1)c1ccc(C(F)(F)F)nc1	2.561	–
CC(C)S(=O)(=O)N(C)C(=O)c1cc(Br)c2c(c1)OCO2	10.61	–
COc1ccc2[nH]c(N3CCOCC3)nc2c1	4.618	–
COc1ccc(CN2CCCNCC2)cc1	13.71	–
NC(=O)CCC(=O)c1ccc2c(c1)OCCO2	-23.48	–
CC(Cc1ccco1)NS(=O)(=O)N1CCCCC1 (stereo not drawn)	–	0.1189
CC(C)(C)c1ccc(-n2ncc3c2CCCC3N)cc1 (stereo not drawn)	–	50.93
CN1C(=O)c2cccn2CC1CNC(=O)c1ccco1 (stereo not drawn)	46.69	–

Compound	Percent Effect (50 µM) [%]	Percent Effect (10 µM) [%]
Cc1cccc(C2CCCN2)n1 (stereo not drawn)	-3.572	–
NS(=O)(=O)c1ccc2c(c1)N(CC(=O)NC1CC1)CC2	3.074	–
CCn1nc(C)c2nc(C(C)C)nc(NCCOC)c21	–	21.04
CC(C(N)=O)N(C)CCCOc1ccccc1 (stereo not drawn)	9.989	–
COc1cccc(N2CCC(CNCc3cccc(C#N)c3)C2)c1 (stereo not drawn)	–	-3.388
Clc1ccccc1-c1cc(CNc2ncnc3c2CCNCC3)no1	–	22.17
Cc1ccc2c(c1)C(=O)NCC2	-9.759	–
CCCOc1ccc2ccccc2c1CN1CC[C@@]2(O)CCNC[C@H]2C1	–	3.549
Cn1nc(CNC(=O)C2CC2)cc1C1CC1	–	-6.984
NC(=O)c1ccc(OCC(=O)c2ccccc2F)cc1	-5.248	–
CCc1ccccc1NC(=O)C1=NN(C)C(=O)CC1	53.5	–
CN(C)c1ncc2c(n1)CN(C1CCSCC1)C2=O	–	78.86
CC[C@H](N)C(=O)N(C)Cc1cccc(OC(F)(F)F)c1	4.147	–
Cc1ncc(CN2CCOC(c3ccc(-c4ccccc4F)cn3)C2)s1 (stereo not drawn)	–	56.75
Cc1cc(C)cc(-n2ncc3c2CCCC3N)c1 (stereo not drawn)	–	16.38
CC(C)c1cc(NC(=O)c2ccc(NC3CC3)nc2)[nH]n1	–	3.917
N#Cc1ccc(N2CCCC2C(=O)NC2CC2)cn1 (stereo not drawn)	0.7704	–
OC1CCCN(CCOc2ccccc2)C1 (stereo not drawn)	1.087	–
O=C(Nc1cnccn1)c1ccc(F)cn1	3.391	–
CCC(N)c1ccccc1OCC(=O)N(C)C (stereo not drawn)	-2.206	–
COC1CNc2ccccc2C1 (stereo not drawn)	-15.01	–
Cc1cc(C)n(-c2nc(NCCCO)c3c4c(sc3n2)CCCC4)n1	–	81.16
O=C(NCC(F)(F)F)C1CCN(CC(F)F)CC1	-5.562	–
Cn1nnnc1SCCNC(=O)c1cc(Cl)ccc1F	98.81	–

Compound	Percent Effect (50 µM) [%]	Percent Effect (10 µM) [%]
CCn1cc(CN(C)S(=O)(=O)c2ccccc2)cn1	–	61.21
NC[C@@H]1CC(=O)N(C2CC2)[C@H]1c1ccncc1	-2.453	–
CN(C)S(=O)(=O)c1ccc(-c2nc(C#N)c(NC3CC3)o2)o1	–	-1.829
NCC(C(=O)N1CCC2(CCC2)C1)c1ccccc1 (stereo not drawn)	20.55	–
CC1CCC(N2Cc3nc(N)ncc3C2=O)CC1 (stereo not drawn)	–	-0.06734
Cc1noc(C)c1S(=O)(=O)N1CC[S+]([O-])C(C)(C)C1 (stereo not drawn)	-20.3	–
CC(C)NC(=O)CCN1CCC(CN2CCCC2)CC1	15.46	–
NC(=O)c1ccc(CNC2CC2)c(F)c1	-8.127	–
CN(C)CC1CN(Cc2nc(-c3cccnc3)no2)CCO1 (stereo not drawn)	–	12.35
COc1cccc(N2Cc3nc(=O)[nH]n3C2=O)c1	–	-7.908
COCCNC(=O)c1cc2cc(C)ccc2n1C	2.035	–
O=C(CC1CCCC1)NCCc1noc(CO)n1	66.39	–
CC(C)Cc1cc(C(=O)N(C)Cc2cnccn2)on1	13.67	–
O=C(c1ccc(F)cc1)C(O)O	0.6979	–
N#CCCN(CCC#N)Cc1ccc(Br)c2cccnc12	–	11.15
CCCc1cc(=O)[nH]c(-n2nc(C3CC3)cc2N)n1	–	94.33
CCCC(=O)N1CCC(O)(Cn2c(CC)nc3ccccc3c2=O)CC1.Cl	–	-0.06406
OC1CCN(c2ccnc(NCCN3CCc4ccccc4C3)n2)C1 (stereo not drawn)	–	-7.659
Cc1nc2cc(C3CCN(Cc4cccc(F)c4F)C3)nn2c(O)c1C.O=C(O)CC(O)(CC(=O)O)C(=O)O (stereo not drawn)	–	49.65
Cn1cccc1CNCC1CCCn2cc(C(C)(C)C)nc21 (stereo not drawn)	–	2.504
COCCn1cncc1CO	5.728	–
CCc1nccn1CCNC1CCN(c2nc3ccc(Cl)cc3s2)CC1	–	59.54
NCCc1n[nH]c(=O)n1-c1ccc2c(c1)OCO2	-0.07643	–
CN(C)CCCNCCC(Cc1ccccc1)C1CCOC(C)(C)C1.O=C(O)C(=O)O (stereo not drawn)	–	77.21

Compound	Percent Effect (50 µM) [%]	Percent Effect (10 µM) [%]
CCS(=O)(=O)N1CCN(C(=O)c2cnc3[nH]nc(C)c3c2)CC1	–	-8.634
CCc1nccn1CCNC(=O)Cn1nc(C)cc1N	0.7856	–
CCN(CC)Cc1nnnn1-c1ccccc1	68.75	–
Cc1ccc([C@]2(O)CC[C@H]3CN(Cc4cccc(Cl)c4Cl)C[C@H]32)nc1.O=C(O)CC(O)(CC(=O)O)C(=O)O	–	51.44
Cc1[nH]c2ccccc2c1-c1ccnc(N[C@@H](C)CO)n1	–	58.12
Cc1c(C(=O)N2CCC(C(O)c3ccc(Cl)cc3)CC2)cnn1C (stereo not drawn)	–	-2.382
CSc1ccccc1C(=O)NCCSc1nnnn1C	-10.69	–
CC1CCN(CC(N)=O)CC1	-12.83	–
CCCc1nc2c(c(C)c(C)n2Cc2ccccn2)c(N)c1CC	–	74.72
O=C(CSc1nnc[nH]1)NCc1ccc(Br)c(F)c1	-12.01	–
COc1ccc(-c2cc(NCCO)nc(N)n2)cc1C	29.21	–
N[C@@H]1CCC[C@@H](Oc2ccc(F)cc2Oc2ccccc2)[C@@H]1O	–	2e-14
O=C(c1ccc2c(c1)OCCCO2)N1CCCC(n2cccn2)C1 (stereo not drawn)	–	55.61
CCN(CCCOC)CC(=O)Nc1cccc(OC)c1	-2.356	–
CCN(CC)CCNC(=O)c1ccc(-n2ccc3ccccc32)s1	–	63.07
Cc1n[nH]c(SCC(=O)NC2CCCCC2)n1	32.19	–
Cc1cccc(OCC(=O)NCC2CCNCC2)c1	-0.8091	–
C=C(C)CNc1nc2nonc2nc1NCCOC	14.38	–
CCn1nc(C)c2nc(C)nc(NCCc3ccc(C)cc3)c21	–	34
CN(C)S(=O)(=O)NCC(O)c1cccc(C(F)(F)F)c1 (stereo not drawn)	2.973	–
Cc1ccccc1-n1cnnc1SCCOCC1CCCO1 (stereo not drawn)	–	-4.234
Cc1noc(CCCNC(=O)CNC(=O)c2cc3ccccc3[nH]2)n1	–	4.234
